These results are taken from PubChem BioAssay AID2685 (National Center for Advancing Translational Sciences (NCATS), 2010).

Screen size: about 320,000 compounds; about 2,100 (0.66%) were called active. Not shown: some 53% with an inconclusive outcome. Calls follow the shape of the dose curve; as a rule, active = well fitted inhibition curve with a large enough effect in the signal ratio, with a control signal flat (not every such curve was filed as active); inconclusive = small, poorly fitted or top-dose-only effect, or effect the other way, or a change in a side signal; inactive = flat fitted curve, though single readings scatter; the % refers to the signal ratio. Many of the other results were omitted from the sample, so actives are more common in it than they were.
Potency is read from the fitted curve at half-maximal effect.

The nature of the test: qHTS Assay for Lipid Storage Modulators in Drosophila S3 Cells.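 As to cell number change: cells counted by Cell Tracker Red CMTPX staining in the red channel.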 As to lipid storage change, negative = inhibition: % is scaled to controls: 0 for no effect and ±100 for the full control effect. The note with it: BODIPY lipid droplet fluorescence, 18-24 h, cells fed with added oleic acid; cell number change: measured here: cell count max response; series mostly up to 46.1 µM; lipid storage change, negative = inhibition: at the top concentration. From the text: NIH Molecular Libraries Probe Production Centers Network [MLPCN] NIH Chemical Genomics Center [NCGC] MLPCN Grant: 1 R03 MH085686-01 Assay Submitter (PI): Beller, Mathias; Max-Planck-Institut fur Biophysikalische Chemie NCGC Assay Overview: Storing lipids as a reservoir for energy or the anabolism of elementary metabolites is a common feature of probably all cells and is conserved from bacteria to humans. The universal cellular lipid storage organelle is the so-called lipid storage droplet (LD). Although ubiquitous, LDs share a simple structure composed of a hydrophobic core that harbors the storage lipids, which is shielded by a droplet-specific phospholipid monolayer to which proteins are attached. The current model of LD biogenesis involves an incorporation of the lipid core into the membrane leaflets of the endoplasmic reticulum (ER) followed by a subsequent budding-like maturation of a LD, which ultimately pinches off. Once released, LD volume can increase by localized lipogenesis or fusion of existing droplet. Storage lipids are re-mobilized enzymatically by lipase activity. Lipase regulation in the adipocyte is heavily studied and involves multiple components including catecholamine signaling, the LD-associated proteins Perilipin and comparative gene identification (CGI-58) and at least two lipases named hormone sensitive lipase (HSL) and adipocyte triglyceride lipase (ATGL). LD regulation outside of the adipocyte is poorly understood and only few components are known. However, there is an urgent need to learn more about ectopic fat depots as mislocalized storage of lipids, for example in the liver or muscle, is an eminent health problem associated with insulin resistance or the metabolic syndrome. We developed a laser-scanning cytometer assay to enable 1,536-well screening and combined the results of the small molecules screen with an RNAi database based on lipid storage.
Triacsin C (Sigma-Aldrich T-4540), an inhibitor of long-chain fatty acyl CoA synthetase that blocks synthesis of triglycerides, was used as a positive control for lipid under-storage. A total of 23 nL of compound solution of different concentrations were transferred to the assay plates using a Kalypsys pin tool equipped with a 1,536-pin array containing 10-nL slotted pins (FP1S10, 0.457-mm diameter, 50.8 mm long; V&P Scientific). One microliter of oleic acid (400 uM) was added, and the plate was lidded with stainless steel rubber gasket lined lids containing pinholes. […] Fluorescence was detected by excitation of the fluorophores with a 488-nm laser on an Acumen Explorer (TTP Lab Tech). The total intensity in channel 2 (500-530 nm) reflected lipid droplet accumulation. Cells were detected using channel 3 (575-640 nm) with 5-um width and 100-um depth filters. The ratio of the number of objects in PMT channel 2 over the number of objects in PMT channel 3 was also calculated. Percent activity was computed relative to an internal control (100% inhibited lipid droplet deposition due to the presence of 20 uM Triacsin C), which was added to 32 wells/plate.
For orientation: Quantitative high-throughput screening tests each substance at several concentrations.
In the case of `CCCS(=O)(=O)c1nc(S(=O)(=O)c2ccc(C)cc2)c(N2CCC(C)CC2)s1`, the “lipid storage change, negative = inhibition” value is -12.9% (inactive).

Take `COc1cccc(CC(=O)Nc2nc3c(s2)C(=O)CC(C)(C)C3)c1`: the “lipid storage change, negative = inhibition” value was 6.69% (inactive).

Turning to `Cc1cc(Nc2ccc(Cl)cc2)nc(-c2ccccc2O)n1`, the “lipid storage change, negative = inhibition” value is -7.33% (inactive) and the cell number change was 25.5%.

Take `CC1Nc2ccc(C(=O)NC3CCCCC3)cc2NC1=O` (centres undefined): the Potency was 23.1 µM (active) and the cell number change is 18.4%.

As to `Cc1cc[n+](-c2nc3ccccc3nc2[N-]S(=O)(=O)c2cccs2)cc1C`, the “lipid storage change, negative = inhibition” value is 6.93% (inactive) and the cell number change is -0.563%.

For the molecule `COc1cc(/C=N/NC(=O)c2ccc(CN3c4cccc5cccc(c45)S3(=O)=O)cc2)cc(OC)c1O`, the result was inactive and the cell number change is -26.4%.

In the case of `CCCc1cc(=O)oc2c(C)c(OCC(=O)NCCN3CCOCC3)ccc12`, the “lipid storage change, negative = inhibition” value was 8.89% (inactive) and the cell number change amounted to 19.4%.

`CCCCCCCC(=O)NN1CCOCC1`: the “lipid storage change, negative = inhibition” value was -8.3% (inactive) and the cell number change is 12.9%.

Regarding `CCN(CC)CCCNC(=O)c1cn(CC)c2cc(N3CCN(C(=O)c4ccco4)CC3)c(F)cc2c1=O`, the molecule was classed as inactive and the cell number change was 3.82%.

Consider `O=C(Nc1cccc(NC(=O)c2ccccc2Cl)c1)c1ccc([N+](=O)[O-])o1`, for which the call was inactive.

Consider `CCOCCCNC(=O)c1c(-c2ccccc2)noc1C`, for which the Potency is 20.6 µM (active) and the cell number change was -15.4%.

`C[N+]1(CCC(=O)c2ccccc2)CCCCC1`: the “lipid storage change, negative = inhibition” value was -1.35% (inactive) and the cell number change is 3.5%.

`O=[N+]([O-])/C(=C\Nc1ccc(F)cc1F)S(=O)(=O)c1ccccc1`: the “lipid storage change, negative = inhibition” value is 9% (inactive).

Turning to `C=CCn1c(O)c(C=Nc2ccc(Cc3ccncc3)cc2)c(=O)[nH]c1=S`, the “lipid storage change, negative = inhibition” value is 11.8% (inactive) and the cell number change turned out to be 1.96%.

As to `COc1ccc(CNC(=S)Nc2ccccc2)cc1Cl`, the “lipid storage change, negative = inhibition” value is 7.81% (inactive) and the cell number change turned out to be 0.106%.

For the molecule `O=C(O)CCC(=O)Nc1nnc(C(F)(F)F)s1`, the Potency was 29.1 µM (active) and the cell number change was -2.24%.

Consider `Cc1ccc(C(=O)N2CCC(Cc3ccccc3)CC2)cc1[N+](=O)[O-]`, for which the “lipid storage change, negative = inhibition” value is 14.3% (inactive) and the cell number change is 4.11%.

For the molecule `Cc1ccccc1C(=O)N1CCN(c2ccc(NC(=O)c3cccnc3)cc2)CC1`, the “lipid storage change, negative = inhibition” value is -0.627% (inactive) and the cell number change stood at 24.6%.

Take `CCSc1nnc2c(n1)[nH]c1c(C)cccc12`: the Potency was 20.6 µM (active) and the cell number change was determined as -28.9%.

For `CCC1CCCCN1CCCNC(=O)C1CCCN(c2nn3c(=O)cc(C)nc3s2)C1` (centres undefined), the call was inactive.

`CCCN(CCC)CCCNC(=O)C1CCC(CNS(=O)(=O)c2cccc3nsnc23)CC1` (centres undefined): the molecule was called inactive and the cell number change was found to be -15%.

Take `Cc1ccc(C(=O)Nc2ccc(C(=O)N3CCCCC3)cc2)o1`: the “lipid storage change, negative = inhibition” value is 19.2% (inactive).

As for `CC(C)Oc1ccc(N2CC(C(=O)Nc3ccc(N4CCOCC4)cc3)CC2=O)cc1` (centres undefined), the “lipid storage change, negative = inhibition” value was 7.42% (inactive) and the cell number change was 15.2%.

In the case of `COc1ccc(N2C(=O)c3ccccc3C2=O)cc1`, the “lipid storage change, negative = inhibition” value was 19% (inactive) and the cell number change turned out to be 2.95%.

Take `Cc1ccc(NC(=O)CCN2C(=O)C3C4CCC(C4)C3C2=O)cc1[N+](=O)[O-]` (centres undefined): the “lipid storage change, negative = inhibition” value was 2.12% (inactive) and the cell number change was -0.215%.

With `O=C(NCc1cccs1)NC1CCCCC1`, the molecule was classed as inactive and the cell number change came out at 3.84%.

Turning to `COc1ccccc1CNS(=O)(=O)c1ccc2c(c1)CC(C)N2C(=O)C1CCC1` (centres undefined), the Potency was 5.17 µM (active) and the cell number change amounted to -14.7%.

For the molecule `CC(=O)c1cccc(NC(=O)c2ccc(OC3CSC3)cc2)c1`, the “lipid storage change, negative = inhibition” value is -2.44% (inactive) and the cell number change was 14.6%.

For `Cc1ccc(C(=O)Nc2ccc(C(=O)N/N=C/c3cccnc3)cc2)cc1`, the molecule was called inactive and the cell number change was 17.5%.

As for `Cc1ccc(CC(=O)N2CCN(c3ccc([N+](=O)[O-])cc3)CC2)cc1`, the Potency is 7.31 µM (active) and the cell number change is 10.2%.

As to `O=C1/C(=C/c2cccs2)Cc2ccccc21`, the “lipid storage change, negative = inhibition” value is 2.15% (inactive) and the cell number change is 20.5%.

With `N/C(=N\OC(=O)c1cccnc1)c1ccccc1Cl`, the “lipid storage change, negative = inhibition” value was -0.604% (inactive) and the cell number change is -1.5%.

Consider `COc1cc(NC(=O)c2ccccc2NS(=O)(=O)c2ccc(Cl)s2)cc(OC)c1`, for which the Potency was 16.4 µM (active) and the cell number change was -19.8%.

In the case of `CCN1CCN(c2ccccc2NC(=O)C(C)Oc2ccc(C(C)=O)cc2)CC1` (centres undefined), the Potency was 18.4 µM (active) and the cell number change was -13.7%.

As for `COCCNCc1ccccc1`, the Potency is 18.4 µM (active) and the cell number change was found to be -17.8%.

For `COc1ccc(CC(=O)NC2CCN(Cc3nnnn3C(C)(C)C)CC2)cc1OC`, the Potency was 2.59 µM (active) and the cell number change is -1.5%.

Take `COC(=O)C1CSc2[nH]c(=O)sc2C1c1ccc(OC)c(OC)c1` (centres undefined): the “lipid storage change, negative = inhibition” value is -1.45% (inactive) and the cell number change is -7%.

For the molecule `CCN1CCCC1CNC(=O)C(=O)NC` (centres undefined), the “lipid storage change, negative = inhibition” value is -3.62% (inactive) and the cell number change was 1.27%.

On to `Nc1ccccc1-c1ccccc1N`, for which the “lipid storage change, negative = inhibition” value was 17.3% (inactive) and the cell number change was 12.1%.

In the case of `O=C(c1ccc2c(c1)OCO2)C1CCCN(Cc2cc(F)ccc2-n2cccn2)C1` (centres undefined), the outcome was inactive and the cell number change came out at 10%.

As to `OCCN1CCN(CCSc2ccccc2)CC1`, the “lipid storage change, negative = inhibition” value was 1.19% (inactive) and the cell number change turned out to be 0.698%.

Consider `CC(=O)N(C)C1=C(N2CCOCC2)C(=O)c2ccccc2C1=O`, for which the “lipid storage change, negative = inhibition” value is -6.67% (inactive) and the cell number change is 0.283%.

For `CCc1cc(=O)oc2cc(C)cc(OC(C)C(=O)NC3CC(C)(C)NC(C)(C)C3)c12` (centres undefined), the result was inactive and the cell number change is 17.3%.

For the molecule `O=C(NNc1c2ccccc2nc2ccccc12)c1ccc(O)cc1`, the Potency was 16.4 µM (active) and the cell number change was -16.9%.

Regarding `O=C(O)COCc1nc2ccccc2[nH]1`, the molecule was classed as inactive and the cell number change stood at 0.419%.
